For 20 molecules, growth inhibition, inhibition and outcome results are on record in PubChem BioAssay.

Assay [1] can be described thus: antimalarial activity against Dd2 strain (AID 2302;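 active means growth inhibition above 50% at the single 2 µM test dose, taken to imply half-maximal potency below 2 µM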;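 further: 0% = DMSO untreated growth and 100% = chloroquine plus artemisinin killed control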). The following applies: P. falciparum Dd2 in RBCs, LDH growth readout, 72 h; at 2 µM; stronger effect = higher value.
Assay [2] in a line: HepG2 cytotoxicity, primary screen, cytotoxicity control for P. falciparum antimalarial project, cell-based, ATP luminescence (AID 2303;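 active means inhibition above 50%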;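 further: 0% = DMSO wells and 100% = digitonin-killed cells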). The following applies: HepG2 viability, 24-48 h, at 10 µM, stronger effect = higher value.
Assay [3] concerns the target L-lactate dehydrogenase (Plasmodium falciparum (isolate CDC / Honduras)) (UniProt Q27743). As to the kind of experiment: PfLDH activity inhibition – cell lysate, 3D7 strain, counter-screen for P. falciparum growth inhibition project (AID 2304).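 Further: 0% = vehicle and 100% = reference inhibitor.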 The following applies: P. falciparum 3D7 crude extract, LDH APAD/NBT absorbance; at 2 µM; stronger effect = higher value.
The nature of assay [4]: inhibition of 3D7 malaria parasite growth – strain 3D7 (AID 2306).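 Further: 0% = DMSO wells and 100% = chloroquine plus artemisinin control wells.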 The following applies: P. falciparum 3D7 erythrocytic growth, LDH absorbance, 72 h; at 2 µM; stronger effect = higher value.
Assay [5] deals with Calcium-dependent protein kinase 1 (Plasmodium falciparum (isolate 3D7)) (UniProt P62344). The assay can be described thus: PfCDPK1 kinase inhibitors, biochemical, TCAMS library (AID 1159585; cut-off not given, nearly all actives have IC50 up to about 0.98 µM;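 further: inhibitors leave more ATP so luminescence rises with inhibition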). The following applies: recombinant PfCDPK1, Kinase-Glo ATP depletion luminescence.
The target in assay [6] is Plasmodium falciparum protein kinase 6 (PK6, PF3D7_1337100) (UniProt Q8IDW1). As to the kind of experiment: PfPK6 kinase inhibitors, biochemical, TCAMS library (AID 1159586). The following applies: recombinant PfPK6, Kinase-Glo ATP depletion luminescence. Background: In Kinase-Glo more light means more ATP remaining.
The target of assay [7] is Protein kinase 7 (PK7), Plasmodium falciparum 3D7 (PF3D7_0213400) (UniProt Q7YTF7). The assay can be described thus: inhibition of Plasmodium PK7 catalytic activity – biochemical, TCAMS antimalarial set, Kinase-Glo luminescence (AID 1159587). The following applies: recombinant PfPK7, Kinase-Glo ATP depletion luminescence.
Assay [8] addresses Calcium-dependent protein kinase 4 (Plasmodium falciparum (isolate 3D7)) (UniProt Q8IBS5). As to the kind of experiment: PfCDPK4 kinase inhibitors, biochemical, TCAMS library (AID 1159588; cut-off not given, nearly all actives have IC50 up to about 0.91 µM). The following applies: recombinant PfCDPK4, Kinase-Glo ATP depletion luminescence.

SMILES strings stand for the structures. A number with no mark means an inactive call. For some of these results: Potency and affinity values are given separately. Activity calls are given as the source filed them. Unless noted, how the calls were made is not given here.

Calcium-dependent protein kinase 1 (Plasmodium falciparum (isolate 3D7)), sequence (P62344 whole entry, looked up): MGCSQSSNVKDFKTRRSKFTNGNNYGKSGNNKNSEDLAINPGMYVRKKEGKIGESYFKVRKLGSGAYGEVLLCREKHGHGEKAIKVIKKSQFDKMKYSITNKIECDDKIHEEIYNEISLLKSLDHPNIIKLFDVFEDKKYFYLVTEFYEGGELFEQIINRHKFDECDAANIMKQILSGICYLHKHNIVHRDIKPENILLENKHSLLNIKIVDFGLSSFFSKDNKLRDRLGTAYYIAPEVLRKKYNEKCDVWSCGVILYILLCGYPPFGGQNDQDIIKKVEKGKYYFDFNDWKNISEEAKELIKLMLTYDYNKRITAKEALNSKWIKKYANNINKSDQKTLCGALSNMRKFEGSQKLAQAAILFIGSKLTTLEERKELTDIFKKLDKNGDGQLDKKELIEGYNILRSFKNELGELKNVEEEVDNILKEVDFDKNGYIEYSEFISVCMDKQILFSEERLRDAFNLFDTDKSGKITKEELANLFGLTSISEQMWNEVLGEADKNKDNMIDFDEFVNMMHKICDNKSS
Protein kinase 7 (PK7), Plasmodium falciparum 3D7 (PF3D7_0213400), sequence (Q7YTF7 1-343): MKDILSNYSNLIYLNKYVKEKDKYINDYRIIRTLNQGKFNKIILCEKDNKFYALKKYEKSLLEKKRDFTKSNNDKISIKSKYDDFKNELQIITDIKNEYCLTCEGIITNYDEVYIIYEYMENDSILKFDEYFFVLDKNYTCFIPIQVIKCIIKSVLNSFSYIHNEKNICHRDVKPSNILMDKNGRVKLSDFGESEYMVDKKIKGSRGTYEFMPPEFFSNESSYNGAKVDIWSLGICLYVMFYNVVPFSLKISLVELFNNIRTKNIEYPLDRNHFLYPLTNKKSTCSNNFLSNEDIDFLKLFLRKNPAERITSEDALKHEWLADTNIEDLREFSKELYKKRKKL
L-lactate dehydrogenase (Plasmodium falciparum (isolate CDC / Honduras)), sequence (Q27743 whole entry, looked up): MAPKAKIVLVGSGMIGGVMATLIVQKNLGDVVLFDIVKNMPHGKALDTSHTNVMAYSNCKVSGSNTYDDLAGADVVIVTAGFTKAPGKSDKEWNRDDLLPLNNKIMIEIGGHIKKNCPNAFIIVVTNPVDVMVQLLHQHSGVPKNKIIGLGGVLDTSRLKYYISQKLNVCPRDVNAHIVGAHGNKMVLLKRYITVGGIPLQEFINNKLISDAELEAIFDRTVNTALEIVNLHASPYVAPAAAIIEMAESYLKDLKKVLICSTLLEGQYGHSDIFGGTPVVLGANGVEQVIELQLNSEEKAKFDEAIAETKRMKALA
Calcium-dependent protein kinase 4 (Plasmodium falciparum (isolate 3D7)), sequence (Q8IBS5 whole entry, looked up): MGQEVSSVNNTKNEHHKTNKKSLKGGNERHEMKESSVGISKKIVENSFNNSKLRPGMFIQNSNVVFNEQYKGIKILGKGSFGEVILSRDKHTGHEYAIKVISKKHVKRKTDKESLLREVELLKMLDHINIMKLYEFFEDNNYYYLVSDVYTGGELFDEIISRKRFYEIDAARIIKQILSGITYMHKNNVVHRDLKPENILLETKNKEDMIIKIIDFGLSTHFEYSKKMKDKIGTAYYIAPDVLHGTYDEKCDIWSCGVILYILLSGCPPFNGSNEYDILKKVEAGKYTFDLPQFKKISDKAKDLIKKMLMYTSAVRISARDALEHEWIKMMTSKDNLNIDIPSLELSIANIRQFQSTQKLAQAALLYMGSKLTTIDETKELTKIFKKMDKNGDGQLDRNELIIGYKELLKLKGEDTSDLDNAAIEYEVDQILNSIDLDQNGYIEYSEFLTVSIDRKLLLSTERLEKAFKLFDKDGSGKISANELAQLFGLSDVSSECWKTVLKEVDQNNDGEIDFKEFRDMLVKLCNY
Plasmodium falciparum protein kinase 6 (PK6, PF3D7_1337100), sequence (Q8IDW1 1-305): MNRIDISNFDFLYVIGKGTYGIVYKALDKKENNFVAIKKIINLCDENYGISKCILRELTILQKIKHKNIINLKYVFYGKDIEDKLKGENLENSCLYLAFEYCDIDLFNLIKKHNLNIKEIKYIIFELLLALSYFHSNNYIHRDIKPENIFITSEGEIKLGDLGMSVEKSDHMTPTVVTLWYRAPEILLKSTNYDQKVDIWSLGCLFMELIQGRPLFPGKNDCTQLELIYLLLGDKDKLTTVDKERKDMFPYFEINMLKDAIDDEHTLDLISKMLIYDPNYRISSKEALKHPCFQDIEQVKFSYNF

Consider `O=C(Cc1ccccn1)Nc1cccc(-c2cccc(-c3nc4ccc(C(F)(F)F)cc4[nH]3)c2)c1`, for which the growth inhibition in assay [1] was 22%; in assay [4] it was 95% (active). The inhibition is 26% in assay [2] and -2% in assay [3]. Further, the result in assay [5], in assay [6], in assay [7] and in assay [8] was inactive.
As to `COc1ccccc1C1CCN(C2CCC(NC(=O)c3ccc4nc(-c5ccc(C)cc5)[nH]c4c3)CC2)CC1` (stereo not given), the growth inhibition in assay [1] is 100% (active); in assay [4] it was 101% (active). In addition, the inhibition in assay [2] was 100% (active); in assay [3], 4%. The result in assay [5], in assay [6], in assay [7] and in assay [8] was inactive.
With `O=C(N[C@@H](Cc1ccccc1)C(=O)NCCN1CCOCC1)c1ccc(O)c(-c2ccc(Cl)c(Cl)c2)c1`, the growth inhibition in assay [1] was 31%; in assay [4], 97% (active). Further, the inhibition in assay [2] is -4%; in assay [3], 5%. Further, the result in assay [5], in assay [6], in assay [7] and in assay [8] was inactive.
Consider `Nc1nc(N)c2c(Cl)c(N(Cc3ccccc3)Cc3ccccc3)ccc2n1`, for which the results for the growth inhibition in assay [1] and in assay [4] were 2% and 96% (active), respectively. Moreover, the values for the inhibition in assay [2] and in assay [3] were 66% (active) and 2%, respectively. Further, the result in assay [5], in assay [6], in assay [7] and in assay [8] was inactive.
In the case of `COc1cc(-c2cc(-c3ccc(OCCN(C)C)cc3)[nH]c2-c2ccncc2)ccc1Cl`, the growth inhibition in assay [1] was 100% (active); in assay [4] it was 101% (active). Moreover, the inhibition in assay [2] was 28%; in assay [3], -2%. The result in assay [5], in assay [6], in assay [7] and in assay [8] was inactive.
For the molecule `Cn1nc(-c2cccc(CNCc3ccccc3)c2)c2cnc(NC3CCCC3)nc21`, the figures for the growth inhibition in assay [1] and in assay [4] were 11% and 85% (active), respectively. For the same molecule, the inhibition in assay [2] was 5%; in assay [3], 1%. Further, the outcome in assay [5], in assay [6], in assay [7] and in assay [8] was inactive.
`Cc1ccccc1C1CCN(C2CCC(NC(=O)/C=C/c3c(F)ccc(F)c3F)CC2)CC1` (stereo not given): the growth inhibition in assay [1] is 33%; in assay [4], 82% (active). Moreover, the inhibition in assay [2] was 37%; in assay [3] it was 1%. The result in assay [5], in assay [6], in assay [7] and in assay [8] was inactive.
Consider `C=CCOC(=O)O[C@@H]1[C@@H](OC(=O)OCC=C)[C@@H](OC)O[C@H](COC(c2ccccc2)(c2ccccc2)c2ccccc2)[C@H]1OC(=O)OCC=C`, for which the growth inhibition in assay [1] is 96% (active); in assay [4], 95% (active). The inhibition in assay [2] is 5%; in assay [3], 2%. Besides, the result in assay [5], in assay [6], in assay [7] and in assay [8] was inactive.
Turning to `C=Cc1ccccc1C1(O)CCN(CCCCNC(=O)c2ccc(-c3ccc(C#N)cc3)cc2)CC1`, the growth inhibition is 64% (active) in assay [1] and 88% (active) in assay [4]. Further, the figures for the inhibition in assay [2] and in assay [3] were 27% and 0%, respectively. Besides, the result in assay [5], in assay [6], in assay [7] and in assay [8] was inactive.
Regarding `COc1cccc(CNC(=O)[C@@H]2CN(C(=O)c3ccccc3)CCN2)c1`, the growth inhibition in assay [1] is -1%; in assay [4] it was 92% (active). Also, the inhibition in assay [2] was 4%; in assay [3], -2%. For the same molecule, the outcome in assay [5], in assay [6], in assay [7] and in assay [8] was inactive.
Consider `NS(=O)(=O)c1ccc(CNc2ccc3ncc(-c4ccc(OC(F)(F)F)cc4)n3n2)cc1`, for which the growth inhibition in assay [1] was 99% (active); in assay [4] it was 97% (active). The inhibition in assay [2] is 10%; in assay [3], -7%. Moreover, the outcome in assay [5], in assay [6], in assay [7] and in assay [8] was inactive.
Take `CN1CCN(CCCN(Cc2cccc(-c3ccc(CNCCc4ccccc4)cc3)c2)C(=O)Nc2ccccc2)CC1`: the figures for the growth inhibition in assay [1] and in assay [4] were 91% (active) and 100% (active), respectively. In addition, the inhibition is 61% (active) in assay [2] and 3% in assay [3]. The result in assay [5], in assay [6], in assay [7] and in assay [8] was inactive.
In the case of `CCCCCCNC(=O)c1nn(CCN2CCC(N3CCCC3)CC2)cc1-c1ccc(Cl)c(Cl)c1`, the growth inhibition was 33% in assay [1] and 101% (active) in assay [4]. The inhibition in assay [2] is 31%; in assay [3] it was -2%. Further, the result in assay [5], in assay [6], in assay [7] and in assay [8] was inactive.
For `CC(=O)c1ccc(NC(=O)NNC(=O)c2ccc(CCN3CCC(c4nc(COCC(F)(F)F)c(-c5ccc(F)cc5)o4)CC3)cc2)cc1`, the growth inhibition is 27% in assay [1] and 96% (active) in assay [4]. The inhibition is 17% in assay [2] and -10% in assay [3]. Also, the result in assay [5], in assay [6], in assay [7] and in assay [8] was inactive.
As for `COc1cccc2cc(C(=O)N[C@@H](CC(C)C)C(=O)N[C@H](/C=N/NC(=O)N3CCN(C)CC3)CCc3ccccc3)oc12`, the growth inhibition in assay [1] is 73% (active); in assay [4], 85% (active). For the same molecule, the inhibition in assay [2] was 1%; in assay [3], 4%. Besides, the outcome in assay [5], in assay [6], in assay [7] and in assay [8] was inactive.
On to `COc1ccc2nc3cc(Cl)ccc3c(NCCCN3CCNCC3)c2c1`, for which the values for the growth inhibition in assay [1] and in assay [4] were 74% (active) and 104% (active), respectively. Moreover, the inhibition in assay [2] was 18%; in assay [3], -3%. Besides, the result in assay [5], in assay [6], in assay [7] and in assay [8] was inactive.
As to `CS(=O)(=O)NCCCNCc1cccc(-c2ccc(-c3nc4ccc(C(F)(F)F)cc4[nH]3)s2)c1`, the growth inhibition in assay [1] was 51% (active); in assay [4] it was 100% (active). Moreover, the inhibition in assay [2] is 11%; in assay [3] it was -8%. The result in assay [5], in assay [6], in assay [7] and in assay [8] was inactive.
Regarding `CCCCN1CCN(c2cc(NS(=O)(=O)c3cccc(C(=O)Nc4ccc(C(F)(F)F)cc4)c3)ccc2OC)CC1`, the growth inhibition in assay [1] was 7%; in assay [4], 99% (active). In addition, the inhibition in assay [2] was 6%; in assay [3], 4%. The outcome in assay [5], in assay [6], in assay [7] and in assay [8] was inactive.
`COc1cccc(NC(=O)NC2CCN(c3ccnc(Nc4cc(OC)c(OC)c(OC)c4)n3)C2)c1` (stereo not given): the growth inhibition is 57% (active) in assay [1] and 95% (active) in assay [4]. Also, the values for the inhibition in assay [2] and in assay [3] were 8% and -2%, respectively. For the same molecule, the outcome in assay [5], in assay [6], in assay [7] and in assay [8] was inactive.
On to `COc1ccc(Nc2nccc(N3CCC(NC(=O)Nc4cccc(OC)c4)C3)n2)cc1` (stereo not given), for which the results for the growth inhibition in assay [1] and in assay [4] were 48% and 99% (active), respectively. In addition, the inhibition was 23% in assay [2] and -1% in assay [3]. In addition, the outcome in assay [5], in assay [6], in assay [7] and in assay [8] was inactive.

Usually inhibition stands for the drop in the measured response relative to a control, in per cent.
